# Laboratory results from PubChem BioAssay (NCATS).
# Where “and” joins values, the source holds several entries; their conditions need not be identical. Equal entries are not always repeated. Records with an inconclusive call do not appear. A call without a number means that no potency is given here. Calls of active or inactive are those of the source. The call rests on the fitted dose curve; in most records, active means well fitted curve in the direction sought with a large enough effect; inconclusive means small, poorly fitted or top-dose-only effect, or another doubt; inactive means no such curve, though single readings can be large; an effect the other way counts as inactive or inconclusive.
# Legend:
# [1] = qHTS of pediatric cancer cell lines to identify multiple opportunities for drug repurposing: Primary screen for TC32 cells (AID 1347089); further: nearly all actives have a fitted effect of over 60% in size; further: potency means the concentration at half of the fitted maximal effect
# Method in brief: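 In the primary qHTS, MIPE compounds were tested at 11 concentrations (0.78 nM to 46 µM) and NPC compounds at 8 (0.59 nM to 46 µM) on TC32 cells for 48 h. CellTiter-Glo luminescence gave viability.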
# [2] = qHTS of pediatric cancer cell lines to identify multiple opportunities for drug repurposing: Primary screen for DAOY cells (AID 1347090); further: nearly all actives have a fitted effect of over 55% in size; further: potency means the concentration at half of the fitted maximal effect
# Method in brief: (§1)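 Eight- or eleven-point concentration series, 48 h treatment at 37 degrees C in growth media; readout CellTiter-Glo luminescence. Potency and efficacy were taken from the concentration-response curves.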
# [3] = qHTS of pediatric cancer cell lines to identify multiple opportunities for drug repurposing: Primary screen for SJ-GBM2 cells (AID 1347091); further: potency means the concentration at half of the fitted maximal effect
# Method in brief: as §1
# [4] = qHTS of pediatric cancer cell lines to identify multiple opportunities for drug repurposing: Primary screen for A673 cells (AID 1347092); further: nearly all actives have a fitted effect of over 45% in size; further: potency means the concentration at half of the fitted maximal effect
# Method in brief: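 48 h compound exposure, A673, 500-1,000 cells/well, 37 degrees C/5% CO2. MIPE: 11-point, 0.78 nM-46 µM; NPC: 8-point, 0.59 nM-46 µM (final). Readout CellTiter-Glo luminescence after 15 min RT.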
# [5] = qHTS of pediatric cancer cell lines to identify multiple opportunities for drug repurposing: Primary screen for SK-N-MC cells (AID 1347093); further: potency means the concentration at half of the fitted maximal effect
# Method in brief: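 Metabolically active cells were quantified by ATP-dependent luminescence (CellTiter-Glo, 15 min at room temperature) following 48 h treatment. Cells had been plated at 500-1,000 per well and settled for 5 h beforehand.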
# [6] = qHTS of pediatric cancer cell lines to identify multiple opportunities for drug repurposing: Primary screen for BT-37 cells (AID 1347094); further: series mostly up to about 57 µM
# Method in brief: (§2)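 Readout: CellTiter-Glo luminescence, 48 h treatment. Controls DMSO (neutral) and bortezomib 2.3 µM final (positive). Potency and efficacy taken from primary-screen concentration-response curves.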
# [7] = qHTS of pediatric cancer cell lines to identify multiple opportunities for drug repurposing: Primary screen for U-2 OS cells (AID 1347096); further: nearly all actives have a fitted effect of over 50% in size; further: potency means the concentration at half of the fitted maximal effect
# Method in brief: (§3)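 Cells (500-1,000/well) in growth media were settled 5 h at 37 degrees C, then given compounds for 48 h. Viability was read as CellTiter-Glo luminescence. Primary runs used MIPE at 11 points (0.78 nM-46 µM) and NPC at 8 points (0.59 nM-46 µM); follow-ups used 11 points.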
# [8] = qHTS of pediatric cancer cell lines to identify multiple opportunities for drug repurposing: Primary screen for SK-N-SH cells (AID 1347098); further: nearly all actives have a fitted effect of over 65% in size; further: potency means the concentration at half of the fitted maximal effect
# Method in brief: (§4)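 Cells (500-1,000/well) rested 5 h, then received compounds for 48 h; metabolically active cells were measured by CellTiter-Glo luminescence. Final concentrations spanned up to 46 µM (MIPE, 11-point) or 0.59 nM-46 µM (NPC, 8-point) in primary screens, 11-point in follow-ups.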
# [9] = qHTS of pediatric cancer cell lines to identify multiple opportunities for drug repurposing: Primary screen for NB1643 cells (AID 1347099); further: nearly all actives have a fitted effect of over 50% in size; further: potency means the concentration at half of the fitted maximal effect
# Method in brief: as §2
# [10] = qHTS of pediatric cancer cell lines to identify multiple opportunities for drug repurposing: Primary screen for LAN-5 cells (AID 1347100); further: potency means the concentration at half of the fitted maximal effect
# Method in brief: as §3
# [11] = qHTS of pediatric cancer cell lines to identify multiple opportunities for drug repurposing: Primary screen for BT-12 cells (AID 1347101); further: nearly all actives have a fitted effect of over 25% in size; further: potency means the concentration at half of the fitted maximal effect
# Method in brief: as §4
# [12] = qHTS of pediatric cancer cell lines to identify multiple opportunities for drug repurposing: Primary screen for Rh18 cells (AID 1347102); further: nearly all actives have a fitted effect of over 65% in size; further: potency means the concentration at half of the fitted maximal effect
# Method in brief: as §3
# [13] = qHTS of pediatric cancer cell lines to identify multiple opportunities for drug repurposing: Primary screen for OHS-50 cells (AID 1347103); further: nearly all actives have a fitted effect of over 40% in size; further: potency means the concentration at half of the fitted maximal effect
# Method in brief: as §4
# [14] = qHTS of pediatric cancer cell lines to identify multiple opportunities for drug repurposing: Primary screen for RD cells (AID 1347104); further: nearly all actives have a fitted effect of over 55% in size; further: potency means the concentration at half of the fitted maximal effect
# Method in brief: as §2
# [15] = qHTS of pediatric cancer cell lines to identify multiple opportunities for drug repurposing: Primary screen for NB-EBc1 cells (AID 1347095); further: potency means the concentration at half of the fitted maximal effect
# Method in brief: as §2
# [16] = qHTS of pediatric cancer cell lines to identify multiple opportunities for drug repurposing: Primary screen for Saos-2 cells (AID 1347097); further: nearly all actives have a fitted effect of over 40% in size; further: potency means the concentration at half of the fitted maximal effect
# Method in brief: as §2
SMILES,Potency [1],Potency [2],Potency [3],Potency [4],Potency [5],Potency [6],Potency [7],Potency [8],Potency [9],Potency [10],Potency [11],Potency [12],Potency [13],Potency [14],Potency [15],Potency [16]
Nc1ccc(S(=O)(=O)Nc2ccccn2)cc1,inactive,inactive,inactive,inactive,inactive,inactive,inactive,inactive,inactive,inactive,inactive,inactive,inactive,inactive,,
CC(C)C[C@H](NC(=O)[C@H](CCc1ccccc1)NC(=O)CN1CCOCC1)C(=O)N[C@@H](Cc1ccccc1)C(=O)N[C@@H](CC(C)C)C(=O)[C@@]1(C)CO1,23.6 nM (active) and 147 nM (active),53.1 nM (active) and 93.5 nM (active),66.8 nM (active) and 29.6 nM (active),10.6 nM (active) and 18.7 nM (active),6 nM (active) and 5.9 nM (active),,1.06 µM (active) and 1.48 µM (active),,42.2 nM (active) and 52.6 nM (active),668 nM (active) and 132 nM (active),87.1 nM (active) and 137 nM (active),106 nM (active) and 264 nM (active),61.7 nM (active) and 109 nM (active),23.7 nM (active) and 41.8 nM (active),53.1 nM (active) and 29.6 nM (active),42.2 nM (active) and 93.5 nM (active)
Cc1oc(=O)oc1CN1CCN(c2cc3c(cc2F)c(=O)c(C(=O)O)c2n3C(C)S2)CC1 (configuration not stated),inactive,inactive,inactive,inactive,inactive,inactive,inactive,inactive,inactive,inactive,inactive,inactive,inactive,inactive,inactive,
CS(=O)(=O)c1ccc([C@@H](O)[C@@H](CO)NC(=O)C(Cl)Cl)cc1,inactive,inactive,inactive,inactive,inactive,,inactive,inactive,inactive,inactive,inactive,inactive,inactive,,inactive,inactive
NC(N)=NC(N)=NCCc1ccccc1,inactive,18.7 µM (active),inactive,8.41 µM (active) and 5.9 µM (active),inactive,,inactive,inactive,inactive,inactive,19.3 µM (active),inactive,,,inactive,
COc1cc(NS(=O)(=O)c2ccc(N)cc2)nc(OC)n1,inactive,inactive,inactive,inactive,inactive,inactive,inactive,inactive,inactive,inactive,inactive,inactive,inactive,,inactive,
COc1cc([C@@H]2c3cc4c(cc3[C@H](O)[C@H]3COC(=O)[C@H]23)OCO4)cc(OC)c1OC,167 nM (active) and 5.2 nM (active),0.0335 µM (active),23.7 nM (active) and 1 nM (active),84.1 nM (active) and 1 nM (active),53.1 nM (active) and 1 nM (active),,inactive,inactive,59.6 nM (active),7.5 nM (active) and 1 nM (active),55 nM (active) and 1.9 nM (active),inactive,,inactive,8.4 nM (active) and 1 nM (active),33.5 nM (active) and 2.64 µM (active)
COc1ccccc1OCC(O)COC(N)=O (configuration not stated),inactive,inactive,inactive,inactive,inactive,inactive,inactive,inactive,inactive,inactive,inactive,inactive,,inactive,inactive,
O=C(O)c1cc(=O)[nH]c(=O)[nH]1,inactive,inactive,inactive,inactive,inactive,,inactive,,inactive,inactive,inactive,inactive,,,inactive,inactive
CNS(=O)(=O)Cc1ccc2[nH]cc(CCN(C)C)c2c1,inactive,inactive,inactive,inactive,inactive,inactive,inactive,inactive,inactive,inactive,inactive,inactive,inactive,inactive,,inactive
COc1ncnc(NS(=O)(=O)c2ccc(N)cc2)c1OC,inactive,inactive,inactive,inactive,inactive,inactive,inactive,inactive,inactive,inactive,inactive,inactive,,inactive,,inactive
CC(C)C1CCC(C(=O)N[C@H](Cc2ccccc2)C(=O)O)CC1 (some centres not stated),inactive,inactive,inactive,inactive,inactive,inactive,inactive,inactive,inactive,inactive,inactive,inactive,inactive,inactive,,inactive
CNC(=O)c1cc(Oc2ccc(NC(=O)Nc3ccc(Cl)c(C(F)(F)F)c3)cc2)ccn1,inactive,11.8 µM (active),8.33 µM (active),2.96 µM (active),3.32 µM (active),,18.7 µM (active),19.2 µM (active) and 15.4 µM (active),4690 nM (active),20.9 µM (active),17.2 µM (active),18.7 µM (active),15.3 µM (active) and 15.5 µM (active),18.7 µM (active) and 23.7 µM (active),5.26 µM (active),18.7 µM (active)
Cc1cccc(Nc2ccncc2S(=O)(=O)NC(=O)NC(C)C)c1,inactive,inactive,inactive,inactive,inactive,inactive,inactive,inactive,inactive,inactive,inactive,inactive,inactive,inactive,inactive,
